Measured values reported in the supplement of paper PMC11417369.
± gives the standard deviation of the averaged measurements. The full ranking holds about 25,000 sequences; the median of “ln(normalized median fluorescence intensity)” is about 7.9, and the highest 2% start at about 11. The sample as a whole holds a higher share of the highest values than the screen did.

test system: PfAP2-I AP2 domain 3 (GST-tagged); assay: gcPBM binding intensity (ln(normalized median fluorescence intensity)); higher = stronger DNA binding
Summary of the method: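 GST-fused DNA-binding domains of P. falciparum, expressed in E. coli, were applied at about 25 μg on average for 1 h to an Agilent 4 × 180k array of primer-extended double-stranded 36-bp intergenic genomic probes and negative controls. Binding intensity is the highest Masliner-normalised natural-log median intensity across replicate spots of either probe orientation, measured with Alexa488 anti-GST antibody and a 488 nm scan.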

Sequence	gcPBM binding intensity (ln)
AGGAAATTTTTTTTTTTTTTTTTTTTTTTTTTTTAC [TGCATGCA_negctrl_site170]	7.5 ± 0.56
GGATTATTTATAGGAGTGCATACATATATATATATA [GTGCAC_site9454]	9.76 ± 0.071
GGAGAATAGTGGAAAACACACACGTTTGAGATATGG [CACACA_site1168]	7.92 ± 0.91
AAATCGTGTACATTGACACACATAATTTTTTTTATA [CACACA_site2463]	8.09 ± 0.38
ATATTTTACAAATGCACACATAATTTTTTTTTTTTT [CACACA_site2763]	9.33 ± 0.099
TTATCGGTATAATATAGTACATATAGATATATAATA [XGTACX_site1440]	7.7 ± 0.39
AATATATGTTTAATTTCACACACAAATATACATTTT [CACACA_site9385]	7.69 ± 0.65
AAAAACTTATATGATACACACGATAAACAAAATAAA [CACACA_site1039]	7.91 ± 0.42
AATAGCAATTTGGGGTGTACACACACCTTATTTAAA [XGTACX_site2234]	8.04 ± 0.23
CCACGAGAATATATAGTGCATAATAATTTTTTTTTG	11.1 ± 0.4
GAATGTAAATATTAAAGTACACAGAATATATCTTCA [XGTACX_site8149]	7.79 ± 0.16
GATAGATAATATTTTAGTACATAAACAATTAAATAT [XGTACX_site4125]	7.91 ± 0.44
AAATAATATTGAAAAGTGCATATTTTTGTTGATATA	9.15 ± 0.21
GTCAAATTTTTGTGCACACATATATAGTTATTATTA [CACACA_site2241]	11.2 ± 0.23
GTGTGCAAAAATTGTTGTACATTATATATAAAAAAA [XGTACX_site3246]	9.41 ± 0.34
TAAATAAAAAAAAAAAGTACATACATACAAACATAT [XGTACX_site4427]	7.79 ± 0.47
AAAAAAAAAAAAAAGGTGCAAATAAATTAACCTTAT	11.4 ± 0.44
AAATATAATTAATGATGTACACTTATAGATATTGAT [XGTACX_site8435]	8.09 ± 0.24
GGAAATTTCAATATTTGTACATATATATATATATAT [XGTACX_site3222]	9.56 ± 0.6
CTTTTTTTTTTTTTTGCACACACATATATAAATATA [CACACA_site3950]	9.74 ± 0.042
GGTTTGAATTTTTAAGTGCATATAACATAAATGAAA	9.86 ± 0.23
TTTATATTAATTGATGTGCACTGAAATATTTGTCCA [GTGCAC_site9655]	10.3 ± 0.28
TTTTTTTTTAAGCAAAGGAAATCAAAATAAAAATAT [CACACA_negctrl_site719]	7.92 ± 0.56

Sequence	gcPBM binding intensity (ln)
TTTGTTCTTTTTGAAGTGCACTGAAATATAACAAAA	11.3 ± 0.16
TAGTTCTTTTAATTTAGTATTATACAATATTGGAAA [CACACA_negctrl_site521]	7.49 ± 0.47
GTTTATTTATTTTATGTGCACATATAACAAAAAAAA	10.36 ± 0.028
AATATAAACCCAAACACACACATATATATATATATA [CACACA_site268]	9.4 ± 0.37
AGATATTTATTGAGTGCATGTTATAAAGGGAAAAAA [TGCATGCA_site88]	9.04 ± 0.17
TAAACATAAATATGCACACATATACATATATTCATA [CACACA_site2667]	8.69 ± 0.099
TAATAAATCAAATGCACACACACAAAAAAAAAAAAA [CACACA_site161]	9.24 ± 0.38
AATAAAAAAAAATGCACACATATATATATATATATA [CACACA_site2421]	9.67 ± 0.52
AATATTGTATATAATAAACACACAATATTAAAAATA [CACACA_site8262]	7.57 ± 0.39
TTTTTTATTTAAAGTAGTACTTTTTAGAAAACAAAA [XGTACX_site6759]	7.68 ± 0.29
GTTTATATGTTCATAGTGCATATATGTTGATTTATT	10.2 ± 0.33
TAAAATTTGTACATAGTGCAATTTTTTTTTTTTTTT	9.81 ± 0.099
CATTTTATAAAAAGCACACATATAGTTATATGCACA [CACACA_site3691]	10.7 ± 0.91
TTTCATAACAAAAAAGTGCAAAATAGCACGAACATT [GTGCAC_site9703]	10.66 ± 0.049
CATTATAAAAAATAAAAAAGAAATAATTGTATATGC [CACACA_negctrl_site478]	7.77 ± 0.68
TATTTTACATCTTCTCACATTTTATCACTTTTTAAA [CACACA_negctrl_site330]	8.08 ± 0.45
TATATATATTTTTGTGTGCACTATAATATGAAAATA	11.4 ± 0.45
TATAATAGTTCATAGGTGCAATATAATAAATTTATA [GTGCAC_site9573]	11.2 ± 0.47
TAAAAAATAAAATACACACACATATATATATATATA [CACACA_site1323]	9.33 ± 0.2
TATAAAAAAAAAAAATATATATATATATAAATATAA [TGCATGCA_negctrl_site367]	7.28 ± 0.37
GCTGAAAGGATAAAGGTGCATATTTTTTAAAAAATT [GTGCAC_site9487]	10.4 ± 0.28
AGAGATACATAAAAAAGTACATATAAAATTTAGGAA [XGTACX_site7201]	7.96 ± 0.19
CACCCTTTACACAAGGTGCATACTTTATTATATTTT [GTGCAC_site9778]	9.305 ± 0.049

Sequence	gcPBM binding intensity (ln)
TTACGCTGCTATATAGTGCACATAATATATGACCTG	11 ± 0.24
TTCTTTATATACAAACCAAAATATTATGTATAATAA [CACACA_negctrl_site15]	7.62 ± 0.33
ATACAATTTATTTTAACACACGAATGAATTGATTAT [CACACA_site4160]	7.76 ± 0.63
AAAATAATATAAATAATATAAGTGAGCATATATATA [TGCATGCA_negctrl_site527]	7.92 ± 0.72
ATATATATATATATAGTGCACATTTATATAATTATT	11.43 ± 0.092
ATATATATATATATGGTGCATGAAAATTTACTTTGA	10.11 ± 0.085
TTTGGAATATTAATTGTGCACTTAAAAAGTTAATTA	11 ± 0.35
ATATTTATAAATTGCACACAAATAATAACATTATAT [CACACA_site5322]	8.68 ± 0.13
TATAATTTAAAATACACACACATATATATAATATAT [CACACA_site2000]	7.71 ± 0.47
AAAATTTAATATAATGCACACATAAAAAAAAAAAAT [CACACA_site8425]	11.1 ± 1
ATATATATATATAAAGTGCAAAAATGAAAGTAAGAC [GTGCAC_site9850]	10.4 ± 0.21
TTTATGTATTTTTATGCACACATGCGTGGCTTATAT [CACACA_site4374]	10.79 ± 0.064
AAAAATAAAAAAAAATTAAAATATATATATTTTGTT [TGCATGCA_negctrl_site102]	7.49 ± 0.67
TTTTTAAAAAAACATACACACAAAAAAAAAAAAAAA [CACACA_site3935]	8.11 ± 0.67
TATATATATATATGTATGCACTTTAATTTTATAAGG	9.85 ± 0.26
AAGGAAAAAACAAATACACACAAAAACGCATTATAA [CACACA_site3466]	7.87 ± 0.71
ATTTTTTTCTTAGGAGTGCACTTATATTTATTTTAT	10.8 ± 0.49
AATAATATATATTACACACGCATCGTTCATTTATTT [CACACA_site2391]	7.87 ± 0.92
TTTATTTTTATTTTTGTGCACGGGATTAAATAAAAG [GTGCAC_site9842]	11.22 ± 0.092
TATATATATATATTCACACATAAATATATGCACCCA [CACACA_site4263]	11.1 ± 0.68
TATACAAGTATATAGGTGCATATATAAGTATATATT [GTGCAC_site9994]	10.5 ± 0.53
AAAAAAAAATATATTGCACACCTCTCAATAAAAAAA [CACACA_site172]	10.3 ± 0.43
AAAATCTAATATAATGCACACATAAAAAAAAATCAA [CACACA_site9211]	10.9 ± 0.59

Sequence	gcPBM binding intensity (ln)
TAAGTATATATATTTACACACATTTGTTTTTTTTTA [CACACA_site3784]	7.57 ± 0.6
AAAAAAAAAAAAATGGTGCAACTTTGTTAAAGGAAA [GTGCAC_site9950]	9.56 ± 0.12
TTTTTAATTTTGTGGGTGCTTTCGTGTTATTATATA	9.415 ± 0.021
TTTTTTTCAATATTTGCACACGATTATAATATTTAA [CACACA_site2237]	9.415 ± 0.035
TTTTATGTTCTTAATGCACACTTATAAGTATCTTAT [CACACA_site4895]	11.4 ± 0.72
CCAGGAAAAATTTATTGTACATATATTTTTATGCTC [XGTACX_site7154]	7.68 ± 0.53
TTTTTTTTTTTGTGTGCATGTGCTAGGAAAGGTAGG [TGCATGCA_site330]	8.85 ± 0.11
ATTAAAAAAAAAAGTATACACACTTCTTAATGTCAA [CACACA_site1244]	7.39 ± 0.47
TAAAACTTAATATAAACACACAAAAATTAATAAATA [CACACA_site4370]	7.62 ± 0.44
GATATAATGTGTTTGGTATTCTTGATAGATAGTTTT [CACACA_negctrl_site1711]	7.7 ± 0.47
ACATATATATATATATATATATATATATTACATTTA [CACACA_negctrl_site627]	8.54 ± 0.28
TATATAAATTAACCAGTGCATTATTTGGAAATTATT	11.1 ± 0.59
ATACAAGAATTAAACACACACAAAATATAAATTCTT [CACACA_site3005]	7.85 ± 0.71
ATATATATATAATAAGTGCAAAAAAAAGAAAAAAAT	10.18 ± 0.035
AGATAAGATATATACACACACATAAATACGTACAAA [CACACA_site6639]	8.35 ± 0.16
ACTAATAATTTGTCGGTGCATAAAATTATTTTTATT [GTGCAC_site9840]	10.8 ± 0.43
TAATGGAAACCATTTATTTTCTGCAATATATTTTTT [CACACA_negctrl_site1653]	7.67 ± 0.35
ATATAATATTTATATGCACACTTTTCTATATATAAG [CACACA_site6100]	9.77 ± 0.15
TTTCTTTCTTTCTTTTTTTAAATATTTTTTAAAAAT [TGCATGCA_negctrl_site206]	7.98 ± 0.62
TACAGATACAGATACACACACACACCGAAATAAATA [CACACA_site4865]	7.84 ± 0.37
AAAAATATAATATAATGTACACAAAAAAAAAAAAAT [XGTACX_site4914]	8.18 ± 0.15
AAAAATAAAGAAACAGGTACGCATATATTAAGATAT [XGTACX_site8097]	7.98 ± 0.78
ATTTCCCCAACGTGGGTGCATATATTTATGTGTGAA [GTGCAC_site9439]	10.9 ± 0.82
